Where “and” joins values, the source holds several entries; their conditions need not be identical. Identical values can stand only once. Some compounds were tested as several samples or in several runs, with calls that do not always agree. Calls of active or inactive are those of the source. Rule for the calls: active = hit-call score of the fitted dose curve at least 0.9, where 1 is the maximum; inactive = score below 0.9.

Read-out in experiment [1]: Urokinase-type plasminogen activator receptor (uPAR), PLAUR (gene 5329)
Put plainly: BSK_4H_uPAR: BioMAP Diversity Plus: 4H Assay for Urokinase-type plasminogen activator receptor (uPAR) Biomarker Activity (AID 2283030). To be noted: primary human endothelial cells (HUVEC); actives raise or lower the signal. An outline of the steps:
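Chemicals are dosed onto human vascular endothelial primary cells (umbilical vein). After 24 h, uPAR is read by ELISA. Gain or loss of signal is fitted relative to DMSO.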

Read-out in experiment [2]: Vascular endothelial growth factor receptor 2 (Homo sapiens) (UniProt P35968)
Nature of the experiment: BSK_4H_VEGFRII: BioMAP Diversity Plus: 4H Assay for Vascular endothelial growth factor receptor 2 (VEGFR2) Biomarker Activity (AID 2283031).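 For AC50: cell-surface VEGFR2 protein level quantified by ELISA.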 To be noted: primary human endothelial cells (HUVEC); actives raise or lower the signal. An outline of the steps:
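VEGFRII levels on human vascular endothelial primary cells were determined by ELISA at 24 hours post-dosing, with gain- or loss-of-signal fitted against DMSO controls.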

Read-out in experiment [3]: Human Leukocyte Antigen - DR isotype (HLADR), HLA-DRA (gene 3122)
Nature of the experiment: BSK_BE3C_HLADR: BioMAP Diversity Plus: BE3C Assay for Human Leukocyte Antigen - DR isotype (HLADR) Biomarker Activity (AID 2283032). Particulars: primary human bronchial epithelial cells; actives raise or lower the signal. The method, boiled down:
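Chemicals are dosed onto BE3C bronchial epithelial cultures of human origin and left 24 h. HLA-DR is then measured by ELISA, and the endpoint is fitted in both directions using DMSO as the activity baseline.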

Read-out in experiment [4]: Vascular cell adhesion molecule 1 (VCAM1), VCAM1 (gene 7412)
Put plainly: BSK_4H_VCAM1: BioMAP Diversity Plus: 4H Assay for Vascular cell adhesion molecule 1 (VCAM1) Biomarker Activity (AID 2283033).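 For outcome: cell-surface VCAM-1 protein measured by ELISA.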 Particulars: primary human endothelial cells (HUVEC); actives raise or lower the signal. The method, boiled down: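 Chemicals are added to primary human umbilical vein endothelial cells. After 24 h, VCAM-1 levels are measured by ELISA. Values come from bidirectional fitting referenced to DMSO.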

Read-out in experiment [5]: Interferon-gamma inducible Protein 10 (IP10), CXCL10 (gene 3627)
Put plainly: BSK_BE3C_IP10: BioMAP Diversity Plus: BE3C Assay for Interferon-gamma inducible Protein 10 (IP10) Biomarker Activity (AID 2283034). To be noted: primary human bronchial epithelial cells; actives raise or lower the signal. The method, boiled down: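 IP-10 quantified by ELISA serves as the endpoint. Cells: primary human bronchial epithelium, read 24 h after compound addition. Activity is derived by bidirectional fitting with DMSO as negative control.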

Read-out in experiment [6]: Monokine induced gamma interferon (MIG), CXCL9 (gene 4283)
Nature of the experiment: BSK_BE3C_MIG: BioMAP Diversity Plus: BE3C Assay for Monokine induced gamma interferon (MIG) Biomarker Activity (AID 2283035).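 For outcome: MIG protein measured by ELISA in BE3C cultures after 24 h of dosing.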 To be noted: primary human bronchial epithelial cells; actives raise or lower the signal. The method, boiled down:
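hu bronchial epithelial 1° cells, 24 h cpd; MIG by ELISA; bidirectional fit, DMSO = baseline.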

Read-out in experiment [7]: Transforming growth factor beta 1 (TGFb1), TGFB1 (gene 7040)
Nature of the experiment: BSK_BE3C_TGFb1: BioMAP Diversity Plus: BE3C Assay for Transforming growth factor beta 1 (TGFb1) Biomarker Activity (AID 2283036;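 for outcome: TGF-b1 protein level measured by ELISA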). To be noted: primary human bronchial epithelial cells; actives raise or lower the signal. An outline of the steps:
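Bronchial epithelial primary cells are treated with test chemical, then TGF-b1 is quantified by ELISA after 24 hours. Values derive from bidirectional fitting against DMSO, with cytotoxicity checked by SRB staining in parallel cultures.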

Read-out in experiment [8]: urokinase plasminogen activator (uPA), PLAU (gene 5328)
Put plainly: BSK_BE3C_uPA: BioMAP Diversity Plus: BE3C Assay for urokinase plasminogen activator (uPA) Biomarker Activity (AID 2283038).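 For outcome: uPA protein level quantified by ELISA in cell cultures; uPA read one day after compound addition.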 Particulars: primary human bronchial epithelial cells; actives raise or lower the signal. The method, boiled down:
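Measured by ELISA: uPA from human primary bronchial epithelial cells 24 h after chemical treatment. Values derive from bidirectional curve fitting with DMSO serving as negative control. Total protein by SRB staining in parallel wells flagged overt cytotoxicity.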

Read-out in experiment [9]: Urokinase-type plasminogen activator receptor (uPAR), PLAUR (gene 5329)
Nature of the experiment: BSK_BE3C_uPAR: BioMAP Diversity Plus: BE3C Assay for Urokinase-type plasminogen activator receptor (uPAR) Biomarker Activity (AID 2283039).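 For outcome: uPAR protein level measured by ELISA on the cells; cells exposed to compound for one day before measurement.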 Particulars: primary human bronchial epithelial cells; actives raise or lower the signal. The method, boiled down: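 Steps: dose human primary bronchial epithelial cells, incubate 24 h, measure uPAR by ELISA, then fit gain- or loss-of-signal response bidirectionally relative to DMSO.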

Read-out in experiment [10]: Interleukin-6 (IL6), IL6 (gene 3569)
Put plainly: BSK_CASM3C_IL6: BioMAP Diversity Plus: CASM3C Assay for Interleukin-6 (IL6) Biomarker Activity for (AID 2283040). Particulars: primary human coronary artery smooth muscle cells; actives raise or lower the signal.

Read-out in experiment [11]: Tissue plasminogen activator (tPA), PLAT (gene 5327)
Nature of the experiment: BSK_BE3C_tPA: BioMAP Diversity Plus: BE3C Assay for Tissue plasminogen activator (tPA) Biomarker Activity (AID 2283041).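 For outcome: tPA level quantified by ELISA one day after compound addition.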 Particulars: primary human bronchial epithelial cells; actives raise or lower the signal. An outline of the steps: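 Gain- or loss-of-signal in tPA, measured by ELISA, derived by bidirectional fitting against DMSO. Cells: human primary bronchial epithelial; read at 24 h after chemical dosing.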

Read-out in experiment [12]: Interleukin-8 (IL8), CXCL8 (gene 3576)
Nature of the experiment: BSK_CASM3C_IL8: BioMAP Diversity Plus: CASM3C Assay for Interleukin-8 (IL8) Biomarker Activity (AID 2283042).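 Note: IL-8 protein level quantified by ELISA.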 Particulars: primary human coronary artery smooth muscle cells; actives raise or lower the signal.

Read-out in experiment [13]: Human Leukocyte Antigen - DR isotype (HLADR), HLA-DRA (gene 3122)
Put plainly: BSK_CASM3C_HLADR: BioMAP Diversity Plus: CASM3C Assay for Human Leukocyte Antigen - DR isotype (HLADR) Biomarker Activity (AID 2283043).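 Note: cell-surface HLA-DR protein level quantified by ELISA.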 Particulars: primary human coronary artery smooth muscle cells; actives raise or lower the signal.

Read-out in experiment [14]: Macrophage colony-stimulating factor (MCSF), CSF1 (gene 1435)
Put plainly: BSK_CASM3C_MCSF: BioMAP Diversity Plus: CASM3C Assay for Macrophage colony-stimulating factor (MCSF) Biomarker Activity (AID 2283044).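 Note: M-CSF protein amount quantified by ELISA after 24 h exposure.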 Particulars: primary human coronary artery smooth muscle cells; actives raise or lower the signal.

Read-out in experiment [15]: Low-density lipoprotein receptor (LDLR), LDLR (gene 3949)
Nature of the experiment: BSK_CASM3C_LDLR: BioMAP Diversity Plus: CASM3C Assay for Low-density lipoprotein receptor (LDLR) Biomarker Activity (AID 2283045).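 Note: LDLR protein level on the cell surface quantified by ELISA.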 Particulars: primary human coronary artery smooth muscle cells; actives raise or lower the signal.

Read-out in experiment [16]: Monocyte Chemoattractant Protein-1 (MCP1), CCL2 (gene 6347)
Put plainly: BSK_CASM3C_MCP1: BioMAP Diversity Plus: CASM3C Assay for Monocyte Chemoattractant Protein-1 (MCP1) Biomarker Activity (AID 2283046).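 Note: MCP-1 level quantified by ELISA 24 h after dosing.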 Particulars: primary human coronary artery smooth muscle cells; actives raise or lower the signal.

A short description of experiment [17]: BSK_CASM3C_Proliferation: Cell Proliferation Assessment in the BioMAP Diversity Plus: CASM3C Assay (AID 2283047).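 Note: sulforhodamine B total protein stain as relative cell number at 560 nm; sub-confluent cells exposed 48 h before staining; fitted both ways against DMSO so gain or loss of cell number.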 To be noted: primary human coronary artery smooth muscle cells.
Read-out in experiment [18]: Monokine induced gamma interferon (MIG), CXCL9 (gene 4283)
Nature of the experiment: BSK_CASM3C_MIG: BioMAP Diversity Plus: CASM3C Assay for Monokine induced gamma interferon (MIG) Biomarker Activity (AID 2283048).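 Note: MIG protein level measured by ELISA.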 Particulars: primary human coronary artery smooth muscle cells; actives raise or lower the signal.

Read-out in experiment [19]: serum amyloid A (SAA), SAA1 (gene 6288)
Nature of the experiment: BSK_CASM3C_SAA: BioMAP Diversity Plus: CASM3C Assay for serum amyloid A (SAA) Biomarker Activity (AID 2283049).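 Note: SAA protein level quantified by ELISA.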 Particulars: primary human coronary artery smooth muscle cells; actives raise or lower the signal.

The AC50 is the concentration at which the activity in the assay is half-maximal. Consider `O=S1(=O)CC(Cl)(Cl)C(Cl)(Cl)C1`, for which the AC50 in [1] was 921 nM (active); in experiment [3] it was 960 nM (active); in experiment [4], 582 nM (active); in experiment [5] it was 1.07 µM (active); in experiment [6], 2.04 µM (active); in experiment [7], 582 nM (active). The concentration at half-maximal activity (AC50) was 1.08 µM (active) in [8]; 1.66 µM (active) in [9]; 1.44 µM (active) in experiment [10]; 964 nM (active) in experiment [11]; 1.3 µM (active) in experiment [12]; 421 nM (active) in [13]. In addition, the AC50 was 908 nM (active) in [14]; 389 nM (active) in experiment [15]; 1.11 µM (active) in experiment [16]; 113 nM (active) in experiment [17]; 2.22 µM (active) in [18]; 764 nM (active) in experiment [19]. Also, the outcome in experiment [2] was inactive.
With `CC1(C)[C@H](C=C(Cl)Cl)[C@H]1C(=O)OCc1cccc(Oc2ccccc2)c1`, the result in [1], in experiment [2], in [3], in experiment [4], in [5] and in [6] was inactive. In addition, the result in [7], in [8], in experiment [9], in experiment [10], in experiment [11] and in [12] was inactive. In addition, the outcome in [13], in experiment [14], in [15], in [16], in experiment [17] and in [18] was inactive. Further, the result in experiment [19] was inactive.
As for `CC(=O)c1ccc(C)cc1`, the result in experiment [1], in experiment [2], in experiment [3], in experiment [4], in [5] and in [6] was inactive. The outcome in [8], in experiment [9], in experiment [10], in experiment [11], in experiment [12] and in experiment [13] was inactive. For the same compound, the result in [14], in [15], in [16], in experiment [17], in experiment [18] and in [19] was inactive. Moreover, the half-maximal activity concentration (AC50) in experiment [2] was 1450 nM (active).
Consider `CC/C(=C(\c1ccccc1)c1ccc(OCCN(C)C)cc1)c1ccccc1`, for which the AC50 in experiment [1] was 5.66 µM (active) and 7.14 µM (active); in [2] it was 4710 nM (active); in experiment [3], 9.68 µM (active) and 9.06 µM (active); in experiment [4], 8.4 µM (active) and 8.08 µM (active); in [5] it was 10.3 µM (active) and 9.01 µM (active); in [6], 12.1 µM (active) and 11.1 µM (active). The concentration at half-maximal activity (AC50) is 9.23 µM (active) and 20 µM (active) in experiment [7]; 9.63 µM (active) and 7.45 µM (active) in experiment [8]; 8.83 µM (active) and 6.66 µM (active) in [9]; 27.3 µM (active) and 32.2 µM (active) in [10]; 7.72 µM (active) and 14 µM (active) in experiment [11]; 30.9 µM (active) and 15.7 µM (active) in [12]. In addition, the half-maximal activity concentration (AC50) in experiment [13] was 28.8 µM (active) and 9.17 µM (active); in experiment [14], 21 µM (active) and 15.7 µM (active); in experiment [15], 31.8 µM (active) and 34.2 µM (active); in experiment [16], 27.4 µM (active) and 25.9 µM (active); in experiment [17], 12.7 µM (active) and 6.94 µM (active); in [18], 31.5 µM (active) and 32 µM (active). The AC50 in experiment [19] is 28.1 µM (active) and 11.7 µM (active). Besides, the outcome in experiment [2] was inactive.
Turning to `C=C1CC/C=C(\C)CC[C@@H]2[C@@H]1CC2(C)C`, the AC50 was 33200 nM (active) in experiment [1], 29100 nM (active) in experiment [2], 29800 nM (active) in [4] and 28.6 µM (active) in [5]. For the same compound, the outcome in experiment [3], in experiment [6], in experiment [7], in [8], in experiment [9] and in experiment [10] was inactive. The outcome in experiment [11], in experiment [12], in experiment [13], in [14], in [15] and in experiment [16] was inactive. For the same compound, the result in [17], in experiment [18] and in [19] was inactive.

For the origin of these results see PubChem BioAssay (EPA / NIEHS).
